Pf growth 96h: inhibits malaria parasite growth, 96 h; P. falciparum luciferase reporter growth, 96 h; Potency, µM (doses to about 28.7 µM), actives largely listed as inhibitors; 320,000 compounds, 6.9% hits; AID 504834
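Two parasite generations (96 h, 37 C, 5% CO2) of compound exposure in infected erythrocytes (0.05% parasitemia, 2% hematocrit). Luciferase-reporter P. falciparum; decreased luminescence indicates inhibited growth, aimed at apicoplast-acting delayed death.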
Pf growth 48h: P. falciparum growth inhibition at 48 hours (one generation); P. falciparum luciferase growth in erythrocytes, 48 h; Potency, µM (highest dose often 28.7 µM), hits mostly inhibitors; 310,000 compounds, 5.9% hits; AID 504832
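First compound was added to culture medium, then infected red cells at 0.1% parasitemia and 2% hematocrit (final). After incubation at 37 C under 5% CO2, luciferase detection reagent was dispensed and light output recorded.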
AmpC no deterg: inhibitors of E. coli AmpC beta-lactamase without detergent; Potency, µM (titrated, usually from 57.1 µM), actives largely listed as inhibitors; 330,000 compounds, 0.52% hits; P00811; AmpC nitrocefin hydrolysis, absorbance 480 nm, 0.0001% Triton; AID 485341; note: nearly all actives have a fitted effect of over 20% in size
Target sequence (P00811 whole entry, looked up): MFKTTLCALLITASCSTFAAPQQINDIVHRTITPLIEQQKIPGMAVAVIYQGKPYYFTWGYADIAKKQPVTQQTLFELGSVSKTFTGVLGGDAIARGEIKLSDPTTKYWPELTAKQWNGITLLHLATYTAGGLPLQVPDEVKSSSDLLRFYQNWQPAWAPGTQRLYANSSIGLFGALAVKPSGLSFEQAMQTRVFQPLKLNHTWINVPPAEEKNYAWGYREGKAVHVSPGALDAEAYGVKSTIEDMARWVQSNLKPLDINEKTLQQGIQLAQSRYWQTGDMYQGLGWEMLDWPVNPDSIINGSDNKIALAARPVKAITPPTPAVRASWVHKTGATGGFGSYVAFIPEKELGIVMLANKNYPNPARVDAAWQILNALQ
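20 mM phosphate pH 7.0 + 0.01% (detergent screen) or 0.0001% Triton X-100; 5.3 nM AmpC reagent; cpd preinc 15 min RT; nitrocefin (800 uM stock) to start; A480 q20 s × 4 min; Activity was normalised to no-enzyme and no-compound control wells.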
AmpC detergent: AmpC beta-lactamase inhibition with detergent present | 370,000 compounds, 0.041% hits | AID 485294 | Potency, µM (top dose mostly 114 µM), hits mostly inhibitors | AmpC hydrolysis of nitrocefin, absorbance 480 nm, 0.01% Triton | P00811; note: nearly all actives have a fitted effect of over 25% in size
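AmpC (5.3 nM in the dispensed reagent) in 20 mM phosphate pH 7.0 with 0.01% (detergent screen) or 0.0001% Triton X-100 was preincubated with compounds for 15 min at room temperature. Nitrocefin was then added from an 800 uM solution, and hydrolysis was followed at 480 nm.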
SARS PLP yeast: SARS-CoV PLP inhibition in yeast. S. cerevisiae expressing SARS-CoV PLpro, growth rescue. Potency, µM (series often up to 32.9 µM), most hits filed as activators. 330,000 compounds, 0.19% hits. AID 485353; calls by dose curve; note: nearly all actives have a fitted effect of over 55% in size
Sm TGR inh: blocks Schistosoma mansoni thioredoxin glutathione reductase; Q962Y6; purified TGR, DTNB reduction, TNB absorbance 405 nm; Potency, µM (series often up to 114 µM), hits mostly inhibitors; 360,000 compounds, 3% hits; note: nearly all actives have a fitted effect of over 60% in size
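Kinetic colorimetric format: TGR-catalysed, NADPH-driven DTNB reduction monitored via TNB absorbance. Enzyme dispensed at 20 nM; compound exposure 15 min at room temperature before reaction start.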
Of the large screens only hits and unclear results are named; the others gave an inactive call. A selection: hits, their analogues and other compounds. The true share with any hit is near 12%. Unless noted, calls come from the whole dose curve; as a rule, active = well fitted curve in the direction sought with a large enough effect; inconclusive = small, poorly fitted or top-dose-only effect, or another doubt; inactive = no such curve, though single readings can be large; an effect the other way counts as inactive or inconclusive.

O=C(NCCc1ccccn1)c1ccc(OC2CCN(Cc3ccccn3)CC2)cc1	none
CC(C)c1nn2c(=O)cc(COC(=O)c3ccccc3NC(=O)COc3ccccc3)nc2s1	none (no result: Pf growth 96h, Pf growth 48h, AmpC no deterg, SARS PLP yeast)
COc1nccnc1NS(=O)(=O)c1ccc(NC(=S)NC(=O)c2ccccc2F)cc1	AmpC detergent inconclusive, Sm TGR inh inconclusive
CCN(CC)c1ccc(NS(=O)(=O)c2cc3[nH]c(=O)c(=O)[nH]c3cc2C)c(C)c1	Sm TGR inh 35µM (no result: Pf growth 96h, Pf growth 48h, AmpC no deterg, SARS PLP yeast)
CCOC(=O)c1c(C)oc2ccc(O)c(CN3CCCCC3)c12	Pf growth 48h 12µM
CCOC(=O)C1=C(N)Oc2c(oc(CO)cc2=O)C1c1ccc(F)cc1 (stereo unspecified)	Pf growth 48h inconclusive
O=C(CN1C(=O)NC2(CCCC2)C1=O)Nc1cc(C(F)(F)F)ccc1N1CCCCC1	Pf growth 96h inconclusive, Pf growth 48h inconclusive, AmpC no deterg 35.5µM, AmpC detergent inconclusive
CC(=O)N1CCc2c(sc3c2c(=O)n(-c2cc(Cl)ccc2C)c(=O)n3C)C1	none (no result: Pf growth 96h, Pf growth 48h, AmpC no deterg, SARS PLP yeast)
CCOC(=O)N1CCN(C(=O)CN(C2CCCCC2)S(=O)(=O)c2c(C)cc(C)cc2C)CC1	Pf growth 96h 10.4µM (no result: Pf growth 48h)
O=C(N/N=C/c1ccccn1)c1ccc(Cl)c(Cl)c1	Pf growth 96h inconclusive, Pf growth 48h 14.7µM
COc1cc(N=c2c([N+](=O)[O-])nn(-c3ccc4c(c3)OCCO4)n2O)cc(OC)c1	Pf growth 96h inconclusive, Sm TGR inh inconclusive
O=C(NCc1ccc(F)cc1)c1noc2c1CCCCC2	Pf growth 96h inconclusive
COC(=O)C1=CN(c2ccc(F)cc2)C=C(C(=O)OC)C1c1cccc([N+](=O)[O-])c1	none
CC[C@@]12C(=O)N(c3cccc(Br)c3)C(=O)N1[C@H](c1cccc(C)c1)[C@@H]1C(=O)N(Cc3ccccc3)C(=O)[C@@H]12	Pf growth 96h 5.2µM, Pf growth 48h 4.1µM
Cc1ccc(-c2cc(C#N)c(=O)n(Cc3c(Cl)cccc3Cl)c2)cc1	Pf growth 96h inconclusive, Pf growth 48h inconclusive
N#Cc1ccc(-c2cccnc2)nc1SCc1ccc(Cl)c(Cl)c1	Pf growth 96h inconclusive, Pf growth 48h 9.3µM, AmpC detergent inconclusive, SARS PLP yeast inconclusive
O=C(CCC(=O)Nc1nnc(C2CCCCC2)s1)NCc1cccs1	Pf growth 96h 10.4µM
Cc1cccc(NC(=O)NCCN2CCN(c3ccccc3)CC2)c1C	Pf growth 96h inconclusive
O=C1CSC(c2ccncc2)N1Cc1ccco1 (stereo unspecified)	Pf growth 96h inconclusive, Sm TGR inh 22µM
Cc1cc(SCNC(=O)c2ccccc2)ncn1	Sm TGR inh 14µM (no result: Pf growth 96h)
COc1ccc(NS(=O)(=O)c2ccc(OC)c(N(C)S(=O)(=O)c3ccc(Cl)cc3)c2)cc1	Pf growth 96h 3.7µM, Pf growth 48h 11.7µM
Cc1cc[n+](CC(=O)c2ccc(NC(=O)c3ccccc3)cc2)c2ccccc12	Pf growth 96h inconclusive, Pf growth 48h 1.65µM
Cc1[nH]c2nc3ccccc3n2c(=O)c1CCC(C)C	Pf growth 96h inconclusive
Cc1cccc(CCN2C(N(C)C)=NC[C@@H]2CC(C)C)c1	Pf growth 96h inconclusive, Pf growth 48h 13.1µM
CCN(CC)C(=O)Cn1c(=O)n(Cc2ccc(C(=O)NCc3ccccc3Cl)cc2)c(=O)c2ccccc21	none (no result: Pf growth 96h, Pf growth 48h, AmpC no deterg, SARS PLP yeast)
COc1ccccc1NC(=O)C1CCCN(S(=O)(=O)c2cccc3nsnc23)C1 (stereo unspecified)	Pf growth 96h 3.29µM, AmpC detergent inconclusive (no result: Pf growth 48h)
CC(C)(C)OC(=O)N1CCC(c2c(C(=O)N3CCN(c4ccccn4)CC3)cnn2-c2ccc(F)cc2F)CC1	none (no result: Pf growth 96h, Pf growth 48h, AmpC no deterg, SARS PLP yeast)
COc1ccc([C@]23Cc4ccccc4C(O2)C2=C(CC(C)(C)CC2=O)O3)cc1	Pf growth 96h 0.601µM, Pf growth 48h inconclusive, AmpC detergent inconclusive, Sm TGR inh inconclusive
Cc1ccc(Nc2c([N+](=O)[O-])c(=O)n(C)c3ccccc23)cc1	Pf growth 96h 1.7µM
COc1ccc(C2c3ccc(O)cc3Oc3ncn4nc(-c5cccnc5)nc4c32)cc1OC (stereo unspecified)	Pf growth 96h 4.1µM, Pf growth 48h 5.2µM
CC(=O)c1cccc(NC(=O)c2cc3sc(Cl)cc3n2C)c1	none (no result: Pf growth 96h, Pf growth 48h, AmpC no deterg, SARS PLP yeast)

High-throughput results: PubChem BioAssay, National Center for Advancing Translational Sciences (NCATS)
